Data on 15 molecules can be found in PubChem BioAssay AID1861 (The Scripps Research Institute Molecular Screening Center, 2009).

The campaign covered roughly 290,000 compounds. About 3,100 (1.1%) were called active. For the sample, actives were picked, then their nearest neighbours and some compounds at random. A number with no mark means an inactive call. Rule as the data show it: active = inhibition above about 16% (passing the limit was not always enough); inactive = the rest.

Chain of Neuropeptides B/W receptor type 1 (Homo sapiens) (P48145 whole entry, looked up): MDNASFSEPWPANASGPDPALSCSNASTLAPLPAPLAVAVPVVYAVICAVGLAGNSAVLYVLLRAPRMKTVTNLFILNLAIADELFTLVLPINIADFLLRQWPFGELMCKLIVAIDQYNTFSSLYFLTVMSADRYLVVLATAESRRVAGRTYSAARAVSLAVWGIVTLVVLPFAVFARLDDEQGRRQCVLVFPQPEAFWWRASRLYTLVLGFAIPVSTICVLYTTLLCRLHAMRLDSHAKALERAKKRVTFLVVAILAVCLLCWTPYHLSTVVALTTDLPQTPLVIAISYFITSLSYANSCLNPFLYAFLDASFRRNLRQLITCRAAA

This assay has as its target Neuropeptides B/W receptor type 1 (Homo sapiens) (UniProt P48145). The assay is described as follows: GPR7 receptor antagonists, primary screen, cell-based, fluorescence, single concentration (AID 1861).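 Also: cells stimulated with the agonist NPW; 0% = agonist with vehicle and 100% = vehicle without agonist.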 To be noted: GPR7-expressing cells, fluorescence antagonist assay; at 4.4 µM; stronger effect = higher value.
Turning to `COc1ccc(CNCCc2ccc3c(c2)OCO3)c(OC)c1OC`, the inhibition was 18.9%.

On to `CN1CCC(OC(=O)c2cccc(F)c2)CC1`, for which the inhibition is 1.33%.

`COc1ccc(CNCCc2c[nH]c3ccccc23)cc1OC`: the inhibition was 3.96%.

As to `CCOc1ccc(-c2cc(C)[n+](CCN(CC)CC)c(-c3ccc(OCC)cc3)c2)cc1`, the inhibition is 24.6% (active).

Turning to `COc1ccc(Br)cc1CNCCc1cccc(Cl)c1`, the inhibition was 35.6% (active).

Regarding `Cc1c(Oc2cc(NN3CCCCC3)c([N+](=O)[O-])cc2[N+](=O)[O-])cccc1[N+](=O)[O-]`, the inhibition is -6.67%.

For the molecule `CSc1ccc(C(=O)C2CCCN(Cc3ccn[nH]3)C2)cc1` (stereo not given), the inhibition is 5.68%.

Take `CCOC(=O)C1(Cc2ccc(Cl)cc2)CCN(C(C)CCn2cccn2)CC1` (stereo not given): the inhibition was 37.6% (active).

Consider `Cc1ccnc(-n2c(C)cc(/C=C3\C(=O)NC(=S)N(C)C3=O)c2C)c1`, for which the inhibition was -2.63%.

Turning to `COc1cc2nc(N3CCN(C(=O)[C@@H]4CCCO4)CC3)nc(N)c2cc1OC`, the inhibition is -11.2%.

As to `CCCCCCN=C(CC)c1c(O)n(CCCC)c(=O)[nH]c1=O`, the inhibition is -13.1%.

As to `CCC(C)n1c(O)c(/C=N/Nc2nc3c(c(=O)n(C)c(=O)n3C)n2C)c(=O)[nH]c1=S` (stereo not given), the inhibition was -8.09%.

Consider `CCN1CCN(Cc2cc(OC)c3c(c2)OCO3)CC1`, for which the inhibition is -5.46%.

Turning to `COC(=O)N(c1ccc(OC)cc1)P1(=S)OCCC(C)O1` (stereo not given), the inhibition is -1.86%.

For the molecule `CCOC(=O)C1(CCc2ccccc2)CCN(Cc2ccco2)CC1`, the inhibition was -1.12%.

A word on the inhibition: it is the drop in the measured response relative to a control, in per cent.
